MCF10A rerep – A quantitative high throughput screen for small molecules that induce DNA re-replication in MCF 10a normal breast cells. Potency, µM (highest dose often 46.1 µM), for the others: top-dose activity, positive = re-replication, actives largely listed as activators. actives 2.9% (n = 350,000). AID 624296, 2012. MCF 10A DNA re-replication, Hoechst nuclear intensity, 48 h; further: % of control where 0% means no effect; nearly all actives have a fitted effect of over 50% in size
KB-3-1 cytotox – qHTS assay for MDR1-selective chemotherapeutics: Primary screen using the parental adenocarcinoma cell KB-3-1. KB-3-1 viability, CellTiter-Glo ATP luminescence, 72 h. Potency, µM (titrated, usually from 46.1 µM), actives largely listed as cytotoxic. actives 1.4% (n = 400,000). AID 1347075, 2019; further: on the % scale 0 is the no-effect control and ±100 the full control effect; nearly all actives have a fitted effect of over 60% in size
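Cytotoxicity in the drug-sensitive parental line KB-3-1 was scored as loss of CellTiter-Glo luminescence following 72 h incubation with compound. Values come from curve fitting of normalized concentration-response data.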
KB-V1 cytotox – qHTS assay for MDR1-selective chemotherapeutics: Primary screen using the drug-selected MDR subline cells KB-V1 | KB-V1 MDR cells viability, CellTiter-Glo, 72 h | Potency, µM (series often up to 46.1 µM), most hits filed as cytotoxic | actives 3.4% (n = 400,000); further: on the % scale 0 is the no-effect control and ±100 the full control effect; nearly all actives have a fitted effect of over 60% in size
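KB-V1 MDR subline cells in DMEM (phenol-red free, 10% FBS) exposed to compounds in qHTS concentration series for 72 h at 37 degrees C. Viability read by CellTiter-Glo luminescence; concentration-effect curves fitted after normalization and correction.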
SW480 rereplic – A quantitative high throughput screen for small molecules that induce DNA re-replication in SW480 colon adenocarcinoma cells; SW480 DNA re-replication, Hoechst DNA content imaging, 48 h; Potency, µM (titrated, usually from 46.1 µM), without a hit: at the highest dose re-replication activation, usual class: activators; actives 1.8% (n = 340,000); AID 624297, 2012; further: % of control where 0% means no effect; nearly all actives have a fitted effect of over 55% in size
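Image-based DNA-content assay: after two days of treatment, nuclei were labelled with the DNA dye Hoechst and imaged, and hits were compounds raising the count of nuclei showing high fluorescence intensity.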
ELG1 repair inh – qHTS screen for small molecules that inhibit ELG1-dependent DNA repair in human embryonic kidney (HEK293T) cells expressing luciferase-tagged ELG1; HEK293T ELG1-luciferase reporter, luminescence, 16 h; DNA damage induced by 5-fluorouridine; Potency, µM (titrated, usually from 46.1 µM), for the others: at the top dose activity change, negative = inhibition, usual class: inhibitors; actives 2.3% (n = 330,000); AID 504467, 2011; further: on the % scale 0 is the no-effect control and ±100 the full control effect; nearly all actives have a fitted effect of over 55% in size
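DMSO vehicle served as the neutral condition. Each well held 2,000 cells given 5-fluorouridine plus compound; after 16 hr at 37 °C/5% CO2, ONE-Glo was added and luciferase measured 30 min later.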
* marks the source's active call; other numbers are inactive results; ! = a repeat was not active. Sampled rows, rich in hits. Any-hit rate of the full collection: about 8.1%. The call rests on the fitted dose curve; in most records, active means well fitted curve in the direction sought with a large enough effect; inconclusive means small, poorly fitted or top-dose-only effect, or another doubt; inactive means no such curve, though single readings can be large; an effect the other way counts as inactive or inconclusive. Potency means the concentration at half of the fitted maximal effect.

What do the screens show for `O=S(=O)(NC1CCCCC1)c1ccc(Cl)nc1`?
MCF10A rerep: -11.7%; KB-3-1 cytotox: inactive; KB-V1 cytotox: inactive; SW480 rereplic: 0.6%; ELG1 repair inh: -2.7%

How did Nc1nc(NCc2ccccc2)nc(NCc2ccccc2)c1[N+](=O)[O-] do in these assays?
MCF10A rerep: 7.5%; KB-3-1 cytotox: inactive; KB-V1 cytotox: 16.4µM*; SW480 rereplic: -0.1%; ELG1 repair inh: 7.8%

Results for CC(C)CNC(=O)CSc1nc2nn(-c3ccccc3)c(=O)c-2c2n1CCCCC2 ?
MCF10A rerep: -6.4%; KB-3-1 cytotox: inactive; KB-V1 cytotox: inconclusive; SW480 rereplic: 4.7%; ELG1 repair inh: -17.0%

Results for O=C(NCCCCNC(=O)c1c(Cl)cccc1Cl)c1c(Cl)cccc1Cl ?
MCF10A rerep: 9.7%; KB-3-1 cytotox: inactive; KB-V1 cytotox: inactive; SW480 rereplic: -9.2%

What do the screens show for `CCCCN(CC)C(=O)Cn1c(=O)n(-c2ccc(OCC)cc2)c(=O)c2c3c(sc21)CCCC3`?
KB-3-1 cytotox: inactive; KB-V1 cytotox: inactive

What do the screens show for `COc1ccc(OC)c(/C=N/NC(=O)c2cc3c(OC)cccc3[nH]2)c1`?
MCF10A rerep: inconclusive; KB-3-1 cytotox: inactive; KB-V1 cytotox: inactive; SW480 rereplic: 26.6%; ELG1 repair inh: 0.4%

What do the screens show for `COc1ccc(-c2noc(CSc3nc(N)cc(=O)[nH]3)n2)cc1`?
MCF10A rerep: inconclusive; KB-3-1 cytotox: 20.6µM*!; KB-V1 cytotox: inconclusive; SW480 rereplic: -5.5%; ELG1 repair inh: inconclusive

What do the screens show for `CN(C)c1cc[n+](CC(=O)Nc2cc(C(F)(F)F)ccc2Cl)cc1`?
MCF10A rerep: inconclusive; KB-3-1 cytotox: inactive; KB-V1 cytotox: inactive; SW480 rereplic: inconclusive; ELG1 repair inh: -8.5%

Results for COc1ccc(O)c(CN2CCN(C/C=C/c3ccccc3)CC2)c1 ?
MCF10A rerep: 43.0%; KB-3-1 cytotox: inactive; KB-V1 cytotox: 14.6µM*; SW480 rereplic: -7.3%; ELG1 repair inh: inconclusive

What do the screens show for `C=CCNc1nc(-c2ccccc2)c(C(=O)OCC)cc1C#N`?
MCF10A rerep: 14.6µM*; KB-3-1 cytotox: 10.3µM*; KB-V1 cytotox: inconclusive; SW480 rereplic: inconclusive; ELG1 repair inh: inconclusive

What do the screens show for `CCOc1ccc(C(=O)NCC(=O)N2CCC3(CC2)NCCc2[nH]cnc23)cc1`?
MCF10A rerep: 7.7%; KB-3-1 cytotox: inactive; KB-V1 cytotox: inactive; SW480 rereplic: inconclusive; ELG1 repair inh: 18.3%

What do the screens show for `CC(CCc1ccccc1)NC(=O)c1ccc(-n2cncn2)c([N+](=O)[O-])c1` (stereo unspecified)?
MCF10A rerep: 0.8%; KB-3-1 cytotox: inactive; KB-V1 cytotox: inactive; SW480 rereplic: -6.7%; ELG1 repair inh: 6.2%

What do the screens show for `Nc1c(Cl)ncnc1NCc1cccnc1`?
MCF10A rerep: 5.2%; KB-3-1 cytotox: inactive; KB-V1 cytotox: inactive; SW480 rereplic: 3.0%; ELG1 repair inh: -14.7%

How did O=C(NCc1ccc(Cl)cc1)C1CCCN(c2ncnc3c2nc2n3CCCCC2)C1 (stereo unspecified) do in these assays?
MCF10A rerep: inconclusive; KB-3-1 cytotox: inactive; KB-V1 cytotox: inactive; SW480 rereplic: -8.4%; ELG1 repair inh: 14.6µM*

What do the screens show for `Cc1[nH]nc2c1C1(CCOC1C)C(C#N)=C(N)O2` (stereo unspecified)?
MCF10A rerep: 15.9%; KB-3-1 cytotox: inactive; KB-V1 cytotox: inactive; SW480 rereplic: -9.1%

What do the screens show for `O=c1cc(O)c2sc(Nc3ccc(Cl)c(F)c3)nc2[nH]1`?
MCF10A rerep: 18.2%; KB-3-1 cytotox: 13µM*; KB-V1 cytotox: inactive; SW480 rereplic: inconclusive; ELG1 repair inh: inconclusive

How did COCCn1c(=O)[nH]c2cc(C(=O)N3CCN(c4ccc(Cl)cc4)CC3)ccc2c1=O do in these assays?
MCF10A rerep: inconclusive; KB-3-1 cytotox: 14.6µM*!; KB-V1 cytotox: inconclusive; SW480 rereplic: -4.5%; ELG1 repair inh: 18.3µM*

What do the screens show for `CN(C)S(=O)(=O)c1ccc(C(=O)NCc2nnc(SCC(=O)N3CCCCCC3)o2)cc1`?
MCF10A rerep: 3.9%; KB-3-1 cytotox: inactive; KB-V1 cytotox: inactive; SW480 rereplic: -2.8%; ELG1 repair inh: 1.5%

Results for CC(=O)c1sc(N/N=C\c2c(O)ccc3ccccc23)nc1C ?
MCF10A rerep: inconclusive; KB-3-1 cytotox: inconclusive; KB-V1 cytotox: inactive; SW480 rereplic: 3.26µM*

What do the screens show for `CCOC(=O)N1CCC(NC(=O)c2cc3sccc3n2CC)CC1`?
MCF10A rerep: inconclusive; KB-3-1 cytotox: inactive; KB-V1 cytotox: 23.1µM*; SW480 rereplic: -6.8%; ELG1 repair inh: -8.5%

How did O=C(COC(=O)c1cccs1)NC1CCCCC1 do in these assays?
MCF10A rerep: 5.2%; KB-3-1 cytotox: inactive; KB-V1 cytotox: inactive; SW480 rereplic: 0.8%; ELG1 repair inh: 0.4%

Results for Cc1ccc(NS(=O)(=O)c2ccc(NC(=O)c3ccccc3C(=O)O)cc2)c(C)c1 ?
MCF10A rerep: 1.7%; KB-3-1 cytotox: inactive; KB-V1 cytotox: inactive; SW480 rereplic: -10.7%

Results for CSc1nc(Cl)c(C#N)c(-c2ccc(C)cc2)n1 ?
MCF10A rerep: 3.3%; KB-3-1 cytotox: inactive; KB-V1 cytotox: inactive; SW480 rereplic: -6.9%; ELG1 repair inh: inconclusive

Results for C[C@H](CO)N1C[C@H](C)[C@H](CN(C)C(=O)Cc2ccccc2)OCc2cnnn2CCCC1=O ?
KB-3-1 cytotox: inconclusive; KB-V1 cytotox: inactive

Results for Cc1ccc(C(=O)N/C(=C\c2ccc(-c3ccc(Br)cc3)o2)C(=O)NCCCN(C)C)cc1 ?
MCF10A rerep: inconclusive; KB-3-1 cytotox: 5.8µM*; KB-V1 cytotox: inconclusive; SW480 rereplic: 7.31µM*; ELG1 repair inh: -17.1%

What do the screens show for `COc1ccc(NC(=O)c2cc(S(=O)(=O)Nc3ccc(OC)cc3)cs2)cc1`?
MCF10A rerep: 3.2%; KB-3-1 cytotox: inactive; KB-V1 cytotox: 20.6µM*; SW480 rereplic: -13.1%; ELG1 repair inh: inconclusive

What do the screens show for `CC1(c2ccccc2)NC(=O)N(CC(=O)NCc2ccc3c(c2)OCO3)C1=O` (stereo unspecified)?
MCF10A rerep: -5.4%; KB-3-1 cytotox: inactive; KB-V1 cytotox: inactive; SW480 rereplic: -10.5%; ELG1 repair inh: 1.9%

Source: PubChem (National Center for Advancing Translational Sciences (NCATS))
